In PubChem BioAssay (Tox21):
Values without a mark were called inactive. Records with an inconclusive call do not appear. Entries that show only a call come without a potency. Active and inactive are the calls of the source. Unless noted, calls come from the whole dose curve; as a rule, active = well fitted curve in the direction sought with a large enough effect in the repeat runs; inconclusive = weak or mixed curves; inactive = no such curve, though single readings can be large; an effect the other way counts as inactive or inconclusive.

Key:
[1] = qHTS assay to identify small molecule agonists of the progesterone receptor (PR) signaling pathway - cell viability counter screen (AID 1346799; calls by dose curve; note: nearly all actives have a fitted effect of over 45% in size)
Procedure, shortened: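 Cytotoxicity measured by CellTiter-Glo luminescence (30 min, RT) in the same wells as the PR beta-lactamase agonist read. Those HEK293T cells had 16 h compound treatment at 37 C in 2% charcoal-stripped FBS medium.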

[2] = qHTS assay to identify small molecule antagonists of the TGF-beta/Smad signaling pathway - cell viability counter screen (AID 1346824); note: nearly all actives have a fitted effect of over 50% in size
Procedure, shortened: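 SBE-bla HEK 293T cells were plated overnight at 37 C, then given compounds in DMSO plus TGF-beta1 (added as 0.25 ng/mL solution) for 5 hr. After the bla read, CellTiter-Glo was added to the same wells and luminescence read after 30 min at room temperature.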

[3] = qHTS assay to identify small molecule agonists of the TGF-beta/Smad signaling pathway - cell viability counter screen (AID 1346829); note: top concentration of the series differs between compounds; nearly all actives have a fitted effect of over 45% in size
Procedure, shortened: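 After overnight seating at 37 C and 5% CO2, reporter cells got compounds for 5 hr and FRET substrate for 2 hr; cell viability then came from CellTiter-Glo luminescence.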

[4] = qHTS assay to identify small molecule agonists of the TGF-beta/Smad signaling pathway (AID 1346859; active = well fitted activation curve with a large enough effect in the signal ratio in the repeat runs, not every such curve was filed as active; the % refers to the signal ratio; note: series mostly up to about 77 µM)
Procedure, shortened: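 Fluorescence (ex 405 nm; em 460 and 530 nm) was read 2 h after LiveBLAzer FRET substrate at RT. The preceding compound treatment of overnight-plated SBE-bla HEK293T cells lasted 5 h at 37 C.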

[5] = target: Thyrotropin-releasing hormone receptor (Homo sapiens) (UniProt P34981); assay: qHTS assay to identify small molecule antagonists of the thyrotropin-releasing hormone receptor (TRHR) signaling pathway (AID 1346877; active = well fitted inhibition curve with a large enough effect in the repeat runs, not every such curve was filed as active; note: series mostly up to about 51 µM)
Thyrotropin-releasing hormone receptor (Homo sapiens), sequence (P34981 whole entry, looked up): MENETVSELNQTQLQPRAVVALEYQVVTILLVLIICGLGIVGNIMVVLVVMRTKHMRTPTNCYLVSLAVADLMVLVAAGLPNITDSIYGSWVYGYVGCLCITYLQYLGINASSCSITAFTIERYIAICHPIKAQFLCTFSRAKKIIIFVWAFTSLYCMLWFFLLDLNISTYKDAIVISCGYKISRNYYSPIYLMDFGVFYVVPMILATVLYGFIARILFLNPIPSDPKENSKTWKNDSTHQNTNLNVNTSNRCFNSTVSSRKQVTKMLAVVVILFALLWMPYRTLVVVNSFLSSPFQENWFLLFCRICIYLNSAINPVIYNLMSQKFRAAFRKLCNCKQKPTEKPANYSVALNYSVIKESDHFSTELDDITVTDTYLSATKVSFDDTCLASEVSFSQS
Procedure, shortened: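 Intracellular calcium fluorescence, read kinetically every second over 3 min, reports TRH-evoked signalling in HEK293 cells carrying TRHR. Test compounds were added 5 min ahead of a 1 nM TRH challenge.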

[6] = target: Thyrotropin-releasing hormone receptor (Homo sapiens) (UniProt P34981); assay: qHTS assay to identify small molecule agonists of the thyrotropin-releasing hormone receptor (TRHR) signaling pathway (AID 1346891; calls by dose curve; note: series mostly up to about 58 µM)
Procedure, shortened: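 Agonist-mode intracellular calcium readout: kinetic fluorescence over 3 min at 1 s intervals after compound addition to TRHR-HEK293 cells (18 h seeded, 2 h dye-loaded at 37 C). Fifteen concentrations, triplicates.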

[7] = Human pregnane X receptor (PXR) small molecule agonists, qHTS cell viability counter screen (AID 1346977); note: nearly all actives have a fitted effect of over 50% in size
Procedure, shortened: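 Same-well viability read: CellTiter-Fluor added after 23 hr compound exposure, fluorescence measured 1 hr later. Cells were PXR-Luc HepG2 seeded at 2,000/well in 5% charcoal-stripped FBS medium, rested 5 hr before dosing at 37 C.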

[8] = Caspase-3/7 induction in HepG2 cells by small molecules, qHTS assay (AID 1346978); note: nearly all actives have a fitted effect of over 15% in size
Procedure, shortened: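 Wild-type HepG2 cells (2,000/well) were settled 5 h at 37 C, 5% CO2, then exposed to compounds in DMSO for 17 h. Caspase-3/7 activity was read by luminescence 30 min after adding Caspase-Glo 3/7 reagent at room temperature.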

[9] = Caspase-3/7 induction in CHO-K1 cells by small molecules, qHTS cell viability counter screen (AID 1346979); note: nearly all actives have a fitted effect of over 35% in size
Procedure, shortened: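 Cytotoxicity counter screen: CellTiter-Fluor added to compound-treated wild-type CHO-K1 cells at 16 h (37C, 5% CO2), fluorescence measured 1 h later; same wells as caspase-3/7 measurement.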

[10] = Caspase-3/7 induction in CHO-K1 cells by small molecules, qHTS assay (AID 1346980); note: nearly all actives have a fitted effect of over 15% in size
Procedure, shortened: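 Wild-type cells were seeded at 1,500 per well and settled 5 hr at 37 C, 5% CO2, then exposed to DMSO-dissolved compounds for 17 hr. Caspase-Glo 3/7 reagent was added, and luminescence was read after 30min at room temperature.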

[11] = Caspase-3/7 induction in HepG2 cells by small molecules, qHTS cell viability counter screen (AID 1346981); note: series mostly up to about 92 µM; nearly all actives have a fitted effect of over 30% in size
Procedure, shortened: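 HepG2, WT, 2,000 cells/well; 5 hr pre-incubation 37 C/5% CO2; compound pin-transferred from DMSO; 16 hr exposure; CellTiter-Fluor, 1 hr; fluorescence read.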

[12] = target: Nuclear receptor subfamily 1 group I member 2 (Homo sapiens) (UniProt O75469); assay: Human pregnane X receptor (PXR) small molecule agonists, qHTS assay (AID 1346982); note: potency is the fitted concentration of half-maximal effect; nearly all actives have a fitted effect of over 35% in size
Nuclear receptor subfamily 1 group I member 2 (Homo sapiens), sequence (O75469 whole entry, looked up): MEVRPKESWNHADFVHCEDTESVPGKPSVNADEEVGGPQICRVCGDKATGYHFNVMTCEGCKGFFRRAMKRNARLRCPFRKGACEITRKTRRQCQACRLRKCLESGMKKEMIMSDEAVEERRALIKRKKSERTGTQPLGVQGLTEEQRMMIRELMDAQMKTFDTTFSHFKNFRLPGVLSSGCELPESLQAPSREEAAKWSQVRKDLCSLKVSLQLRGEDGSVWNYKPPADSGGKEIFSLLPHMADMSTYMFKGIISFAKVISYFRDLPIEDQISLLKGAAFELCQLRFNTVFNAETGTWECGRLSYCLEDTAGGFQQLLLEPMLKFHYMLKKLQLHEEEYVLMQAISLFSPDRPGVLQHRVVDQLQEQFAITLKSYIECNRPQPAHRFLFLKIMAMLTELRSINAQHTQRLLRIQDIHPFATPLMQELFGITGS
Procedure, shortened: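 Luciferase signal from ONE-Glo (30 min, room temperature) measured activation of hPXR-driven CYP3A4 reporter expression in PXR-Luc HepG2 cells treated with compounds for 24 hr at 37 C.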

[13] = target: Cytochrome P450 2D6 (Homo sapiens) (UniProt P10635); assay: Cytochrome P450 Family 2 Subfamily D Member 6 (CYP2D6) small molecule antagonists: luciferase reporter qHTS assay (AID 1671196); note: series mostly up to about 120 µM; nearly all actives have a fitted effect of over 50% in size
Cytochrome P450 2D6 (Homo sapiens), sequence (P10635 whole entry, looked up): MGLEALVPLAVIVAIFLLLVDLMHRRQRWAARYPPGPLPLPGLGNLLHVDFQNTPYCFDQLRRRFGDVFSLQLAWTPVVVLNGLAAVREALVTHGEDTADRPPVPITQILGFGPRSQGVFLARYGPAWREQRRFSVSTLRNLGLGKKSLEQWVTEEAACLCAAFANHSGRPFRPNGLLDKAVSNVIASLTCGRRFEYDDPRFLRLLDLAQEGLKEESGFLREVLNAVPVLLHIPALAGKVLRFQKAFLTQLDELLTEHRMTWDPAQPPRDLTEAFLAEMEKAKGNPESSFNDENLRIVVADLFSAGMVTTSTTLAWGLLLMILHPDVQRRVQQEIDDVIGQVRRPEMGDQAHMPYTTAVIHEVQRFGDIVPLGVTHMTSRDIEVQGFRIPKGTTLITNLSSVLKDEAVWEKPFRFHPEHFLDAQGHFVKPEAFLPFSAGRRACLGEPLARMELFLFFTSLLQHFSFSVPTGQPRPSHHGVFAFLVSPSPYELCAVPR
Procedure, shortened: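 Read-out is luminescence from luciferin formed by CYP2D6 turnover of a proluciferin substrate, recorded as relative luminescence units. Reactions ran 1 h at room temperature after NADPH regeneration solution was added.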

[14] = target: Cytochrome P450 2C19 (Homo sapiens) (UniProt P33261); assay: Cytochrome P450 Family 2 Subfamily C Member 19 (CYP2C19) small molecule antagonists: luciferase reporter qHTS assay (AID 1671197); note: nearly all actives have a fitted effect of over 65% in size; note: potency is the fitted concentration of half-maximal effect
Cytochrome P450 2C19 (Homo sapiens), sequence (P33261 whole entry, looked up): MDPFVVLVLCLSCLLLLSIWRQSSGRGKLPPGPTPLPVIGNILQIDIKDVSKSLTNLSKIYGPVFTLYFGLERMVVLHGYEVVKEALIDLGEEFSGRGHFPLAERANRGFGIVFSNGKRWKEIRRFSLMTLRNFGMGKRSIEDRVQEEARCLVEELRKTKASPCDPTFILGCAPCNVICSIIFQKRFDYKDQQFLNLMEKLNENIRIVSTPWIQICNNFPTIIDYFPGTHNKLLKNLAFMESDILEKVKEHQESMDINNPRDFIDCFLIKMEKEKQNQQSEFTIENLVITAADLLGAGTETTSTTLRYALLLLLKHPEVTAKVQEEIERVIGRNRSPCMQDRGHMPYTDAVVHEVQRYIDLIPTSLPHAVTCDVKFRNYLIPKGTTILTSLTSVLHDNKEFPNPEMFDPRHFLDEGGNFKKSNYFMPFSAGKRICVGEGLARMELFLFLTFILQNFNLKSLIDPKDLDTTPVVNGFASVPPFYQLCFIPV
Procedure, shortened: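 Inhibition of CYP2C19 was scored from loss of luminescence in a P450-Glo proluciferin substrate assay, NADPH-started and run 1 h at 37C, with ketoconazole as positive control.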

[15] = target: Cytochrome P450 2C9 (Homo sapiens) (UniProt P11712); assay: Cytochrome P450 Family 2 Subfamily C Member 9 (CYP2C9) small molecule antagonists: luciferase reporter qHTS assay (AID 1671198); note: nearly all actives have a fitted effect of over 50% in size; note: potency is the fitted concentration of half-maximal effect
Cytochrome P450 2C9 (Homo sapiens), sequence (P11712 whole entry, looked up): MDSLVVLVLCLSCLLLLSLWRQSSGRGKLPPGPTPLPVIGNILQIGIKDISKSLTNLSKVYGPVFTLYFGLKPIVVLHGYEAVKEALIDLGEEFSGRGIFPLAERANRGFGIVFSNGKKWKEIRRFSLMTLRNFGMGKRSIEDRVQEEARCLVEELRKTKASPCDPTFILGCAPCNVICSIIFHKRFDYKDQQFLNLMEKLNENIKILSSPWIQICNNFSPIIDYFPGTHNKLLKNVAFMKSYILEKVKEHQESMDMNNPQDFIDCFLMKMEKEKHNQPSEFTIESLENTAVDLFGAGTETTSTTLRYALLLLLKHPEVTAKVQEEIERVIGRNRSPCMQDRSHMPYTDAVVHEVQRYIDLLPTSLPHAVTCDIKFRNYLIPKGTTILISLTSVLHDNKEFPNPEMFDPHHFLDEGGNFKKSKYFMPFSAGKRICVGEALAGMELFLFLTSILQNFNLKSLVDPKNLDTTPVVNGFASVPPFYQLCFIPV
Procedure, shortened: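 CYP2C9 activity was measured with a P450-Glo proluciferin substrate. Enzyme–substrate mix was held with compound for 10 min at room temperature, then NADPH regeneration solution was added for 1 h at 37C. Luciferin product was read as luminescence.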

[16] = target: Cytochrome P450 1A2 (Homo sapiens) (UniProt P05177); assay: Cytochrome P450 Family 1 Subfamily A Member 2 (CYP1A2) small molecule antagonists: luciferase reporter qHTS assay (AID 1671199); note: nearly all actives have a fitted effect of over 50% in size; note: potency is the fitted concentration of half-maximal effect
Cytochrome P450 1A2 (Homo sapiens), sequence (P05177 whole entry, looked up): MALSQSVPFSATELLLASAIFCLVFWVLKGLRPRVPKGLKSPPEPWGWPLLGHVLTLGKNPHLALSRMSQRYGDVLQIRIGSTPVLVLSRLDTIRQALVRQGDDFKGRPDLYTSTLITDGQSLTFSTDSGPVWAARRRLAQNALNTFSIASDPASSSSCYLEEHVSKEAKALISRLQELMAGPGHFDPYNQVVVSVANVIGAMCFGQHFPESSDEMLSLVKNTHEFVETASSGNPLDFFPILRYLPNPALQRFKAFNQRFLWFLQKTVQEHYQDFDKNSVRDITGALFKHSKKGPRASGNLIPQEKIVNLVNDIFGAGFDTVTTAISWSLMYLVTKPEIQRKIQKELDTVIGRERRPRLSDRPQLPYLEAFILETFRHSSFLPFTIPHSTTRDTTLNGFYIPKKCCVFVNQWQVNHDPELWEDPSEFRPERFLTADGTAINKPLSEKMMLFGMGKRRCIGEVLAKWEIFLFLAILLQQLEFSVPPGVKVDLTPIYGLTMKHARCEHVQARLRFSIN
Procedure, shortened: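 P450-Glo CYP1A2, 1536-well qHTS: enzyme/proluciferin substrate + cpd (DMSO), 10 min RT; NADPH regen, 1 h RT; detection reagent, 20 min; luminescence, RLU.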

[17] = target: Voltage-gated inwardly rectifying potassium channel KCNH2 (Homo sapiens) (UniProt Q12809); assay: Human Ether-a-go-go-Related Gene (hERG) channel small molecule antagonists: fluorescence cell-based qHTS assay (AID 1671200)
Voltage-gated inwardly rectifying potassium channel KCNH2 (Homo sapiens), sequence (Q12809 whole entry, looked up): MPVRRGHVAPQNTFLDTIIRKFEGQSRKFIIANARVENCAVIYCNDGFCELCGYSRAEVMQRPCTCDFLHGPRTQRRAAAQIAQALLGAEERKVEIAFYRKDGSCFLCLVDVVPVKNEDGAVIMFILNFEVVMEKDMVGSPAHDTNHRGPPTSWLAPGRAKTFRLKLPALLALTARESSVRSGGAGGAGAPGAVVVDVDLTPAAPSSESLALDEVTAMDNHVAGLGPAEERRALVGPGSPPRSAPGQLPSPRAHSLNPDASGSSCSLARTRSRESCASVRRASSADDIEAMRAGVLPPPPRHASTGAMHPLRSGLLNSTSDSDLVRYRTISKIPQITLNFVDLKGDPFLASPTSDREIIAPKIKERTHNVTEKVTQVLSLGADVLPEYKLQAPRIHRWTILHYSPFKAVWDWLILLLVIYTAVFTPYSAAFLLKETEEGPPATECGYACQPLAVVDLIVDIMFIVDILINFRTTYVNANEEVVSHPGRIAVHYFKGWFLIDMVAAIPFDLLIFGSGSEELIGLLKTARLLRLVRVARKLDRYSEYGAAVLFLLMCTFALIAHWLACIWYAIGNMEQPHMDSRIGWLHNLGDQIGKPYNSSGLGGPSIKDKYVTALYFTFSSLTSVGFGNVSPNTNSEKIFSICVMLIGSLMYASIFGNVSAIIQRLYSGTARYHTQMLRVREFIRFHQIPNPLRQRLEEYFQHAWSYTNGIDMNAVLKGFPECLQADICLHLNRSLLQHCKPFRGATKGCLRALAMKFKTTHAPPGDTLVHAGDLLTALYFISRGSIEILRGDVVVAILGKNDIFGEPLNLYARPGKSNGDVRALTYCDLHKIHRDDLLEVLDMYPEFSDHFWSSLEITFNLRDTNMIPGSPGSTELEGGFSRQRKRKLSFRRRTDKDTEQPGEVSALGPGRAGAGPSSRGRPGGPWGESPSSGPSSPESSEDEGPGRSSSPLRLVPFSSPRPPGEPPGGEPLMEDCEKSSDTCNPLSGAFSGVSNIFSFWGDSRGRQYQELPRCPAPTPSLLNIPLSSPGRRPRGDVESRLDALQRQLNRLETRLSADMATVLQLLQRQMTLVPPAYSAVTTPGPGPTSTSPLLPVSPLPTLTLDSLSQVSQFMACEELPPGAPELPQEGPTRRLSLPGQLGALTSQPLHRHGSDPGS
Procedure, shortened: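 Thallium flux as potassium surrogate: FluxOR II dye loaded 1 h at room temperature into hERG-expressing U2OS cells, then stimulus buffer added after 10 min. Kinetic 480 nm excitation/540 nm emission read, 2 min.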

Compound | Potency [1] | Potency [2] | Potency [3] | outcome [4] | Potency [5] | Potency [6] | Potency [7] | Potency [8] | Potency [9] | Potency [10] | Potency [11] | Potency [12] | Potency [13] | Potency [14] | Potency [15] | Potency [16] | Potency [17]
CCN(CCC#N)c1ccc(N=Nc2ccc([N+](=O)[O-])cc2)cc1 | inactive | inactive | inactive | inactive | inactive | inactive | inactive | inactive | inactive | inactive | inactive | 6.11 µM (active) | inactive | inactive | inactive | inactive | inactive
ClC(c1ccccc1)(c1ccccc1)c1ccccc1 | inactive | inactive | inactive | inactive | inactive | inactive | inactive | inactive | inactive | inactive | inactive | 9.69 µM (active) | – | 0.224 µM (active) | 1.59 µM (active) | inactive | inactive
C=Cc1ccc(O)c(OC)c1 | inactive | inactive | inactive | inactive | inactive | inactive | inactive | inactive | inactive | inactive | inactive | – | – | 79.6 µM (active) | 31.7 µM (active) | 35.6 µM (active) | inactive
